A short description of this assay: NCI Yeast Anticancer Drug Screen. Data for the bub3 strain (AID 167). The conditions noted are these: S. cerevisiae bub3 mutant strain, stronger effect = higher value. As for the experimental part:
Growth inhibition of yeast strains with defined genetic alterations is measured as a screen for potential anti-cancer activity. Selected strains with alterations in DNA damage repair or cell cycle control were exposed to compounds and growth inhibition was measured relative to vehicle treated controls. The strain used in this assay is bub3

[1] abbreviates: at 5.0 µM (retest, dose inferred, filed as 0.5).
Where [2] appears, read: at 50.0 µM (retest, dose inferred, filed as 5.0).

About 79,000 compounds went through this panel and 15% of them were active in at least one assay; those are over-represented in the sample as a whole. Unmarked numbers belong to inactive results. Activity calls are given as the source filed them. No stated cut-off is given here; in the data, active means growth inhibition above about 70%; inactive means the rest.

As for `N=C1C=CC(=C(c2ccc(N)cc2)c2ccc(N)cc2)C=C1`, the growth inhibition is 12% under setting [1], 98% (active) under setting [2] and 98.3% (active) (at 50.0 µM).
For `O=C(NC1CCN(Cc2ccccc2)CC1)c1ccc(I)cc1` the same measures were 60%, 49% and 74.3% (active).
For the compound `CSS(=O)(=O)c1ccc(C)cc1`, the growth inhibition under setting [1] is 18%, the growth inhibition under setting [2] is 100% (active) and the growth inhibition (at 50.0 µM) was 99.5% (active).
On to `CN1C(=O)CCC2[C@@H]3CC=C4C[C@@H](O)CC[C@]4(C)C3CC[C@@]21C` (some centres not stated), for which the growth inhibition under setting [1] was 22%, the growth inhibition under setting [2] was 66% and the growth inhibition (at 50.0 µM) is 57.7%.
For `CCCCCCCCC/C=C1\CCC(CN(C)C)C1=O` (configuration not stated) the same measures were -24%, 97% (active) and 89.5% (active).
For `COC(=O)/C=C/c1c2ccccc2cc2ccccc12` the same measures were 9%, 28% and 37%.
On to `O=C(O)C(=O)Cc1ccccc1[N+](=O)[O-]`, for which the growth inhibition is -10% under setting [1], 10% under setting [2] and 20.5% (at 50.0 µM).
On to `CC(NC(=O)OCc1ccccc1)C(=O)NC(C(=O)O)C(C)C` (configuration not stated), for which the growth inhibition under setting [1] was 37%, the growth inhibition under setting [2] is 84% (active) and the growth inhibition (at 50.0 µM) was 34.9%.
For `O=C(N/C(=C\c1ccccc1)C(=O)N1CCN(c2ccccc2)CC1)c1ccccc1` the same measures were -4%, 10% and 88.3% (active).
For `O[C@H]1c2cccn2-c2ccccc2S[C@H]1c1ccccc1` the same measures were 10%, 98% (active) and 98.5% (active).
For `c1csc(-c2nnc(C34CC5CC(CC(C5)C3)C4)o2)c1` the same measures were -10%, 98% (active) and 86.3% (active).
Take `CC(C)CCCC(C)C1CCC2C3CCC4=CC(O)CCC4(C)C3CCC12C` (configuration not stated): the growth inhibition was -5% under setting [1], 97% (active) under setting [2] and 94% (active) (at 50.0 µM).
For `C=C(CN1CCCC1)C(=O)c1ccc(OC)cc1` the same measures were -6%, 54% and -12%.
For `CCCN(Cc1ccccc1)S(=O)(=O)c1ccc(C)cc1` the same measures were 7%, 96% (active) and 63.7%.
